Results: PubChem BioAssay
The source made the active and inactive calls.

Assays:
[1] = small molecules captured by biotinylated probe aFSTL3 – biochemical, small-molecule microarray, fluorescence 635/667, stem cell growth factor project, primary screen (AID 1064); conditions: higher = more signal;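 further: measures binding of the biotinylated anti-FSTL3 antibody to printed compounds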
[2] = binders from COS7 lysate, DM2A8 probe, primary screen, torsin A project, cell lysate, small-molecule microarray, fluorescence 635/667 (AID 1065); conditions: higher = more signal, COS7 lysate expressing mutant human TOR1A
[3] = small molecules captured by biotinylated probe aFGF2 – biochemical, small-molecule microarray, fluorescence 635/667, stem cell growth factor project, primary screen (AID 1067); conditions: higher = more signal;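 further: measures binding of biotinylated aFGF2 protein to printed compounds on slides; z-score merges feature fluorescence and signal-to-noise across triplicate slides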
[4] = small molecules captured by biotinylated probe aFGF10 – biochemical, small-molecule microarray, fluorescence 635/667, stem cell growth factor project, primary screen (AID 1071); conditions: higher = more signal;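 further: score merges 667 nm spot intensity and signal to noise from triplicate slides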
[5] = molecular target: Neurogenic locus notch homolog protein 2 (Homo sapiens) (UniProt Q04721); test: small molecules binding Notch2 protein – biochemical, small-molecule microarray, 635 nm fluorescence, stem cell growth factors, primary screen (AID 1073); conditions: higher = more signal
[6] = molecular target: Pro-neuregulin-1, membrane-bound isoform (Homo sapiens) (UniProt Q02297); test: small molecules binding neuregulin-1 protein – biochemical, small-molecule microarray, fluorescence 635/667, psychiatric disease protein project, primary screen (AID 1075); conditions: NRG1 binding, 635 nm fluorescence, higher = more signal;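 further: score combines 667 nm spot fluorescence with signal to noise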
Sequence of Pro-neuregulin-1, membrane-bound isoform (Homo sapiens) (Q02297 whole entry, looked up, the tested form may be a part, canonical isoform): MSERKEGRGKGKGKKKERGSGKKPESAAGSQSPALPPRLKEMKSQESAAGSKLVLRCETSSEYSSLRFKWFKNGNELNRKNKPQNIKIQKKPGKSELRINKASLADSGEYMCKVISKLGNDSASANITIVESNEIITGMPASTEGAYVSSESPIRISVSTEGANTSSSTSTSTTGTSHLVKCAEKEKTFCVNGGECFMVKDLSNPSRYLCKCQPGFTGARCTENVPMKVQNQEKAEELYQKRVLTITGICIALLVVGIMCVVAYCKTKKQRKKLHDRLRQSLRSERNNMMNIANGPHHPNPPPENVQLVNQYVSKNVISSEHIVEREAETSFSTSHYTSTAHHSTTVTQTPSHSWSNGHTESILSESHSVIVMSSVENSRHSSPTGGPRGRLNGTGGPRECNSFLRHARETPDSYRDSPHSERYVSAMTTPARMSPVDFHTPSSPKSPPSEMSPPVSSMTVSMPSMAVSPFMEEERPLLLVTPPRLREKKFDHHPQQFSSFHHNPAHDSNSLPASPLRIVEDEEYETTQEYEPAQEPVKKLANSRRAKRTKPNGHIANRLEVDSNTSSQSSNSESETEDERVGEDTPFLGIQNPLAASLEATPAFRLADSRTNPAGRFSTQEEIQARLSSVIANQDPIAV

[7] = test system: Neuregulin-1 EGF-like domain; test: small molecules binding NRG1 EGF domain – biochemical, small-molecule microarray, 635 nm fluorescence, primary screen (AID 1081); conditions: higher = more signal;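 further: binding of the protein to compounds printed on small-molecule microarray slides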
[8] = FRG1 expression reporter modulators in myotubes – cell-based, C2C12 myotubes, firefly/Renilla luciferase, luminescence, FRG1 inhibition for FSHD, primary screen (AID 1084); conditions: FRG1 promoter luciferase, higher = more signal, called active from +8 up or from −8 down
[9] = small molecules captured by biotinylated probe aFST – biochemical, small-molecule microarray, fluorescence 635/667, stem cell growth factor project, primary screen (AID 1086); conditions: higher = more signal;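 further: score merges 667 nm fluorescence with signal-to-noise of each printed compound spot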
[10] = binders of probe aHhip on microarray, primary screen, stem cell growth factor project, biochemical, small-molecule microarray, fluorescence 635/667 (AID 1087); conditions: higher = more signal;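 further: score merges spot fluorescence at 667nm with spot signal to noise ratio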
[11] = test system: PRMT1 (protein arginine N-methyltransferase 1); test: small molecules binding arginine methyltransferase PRMT1 – biochemical, small-molecule microarray, 635 nm fluorescence, primary screen (AID 1088); conditions: higher = more signal;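 further: binding of Prmt1 protein to compounds spotted on small-molecule microarray slides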
[12] = growth effects on S. cerevisiae YJM789 – YJM789 clinical isolate, OD600, 24 h, basal, primary screen (AID 1089); conditions: higher = more signal, called active from +8 up or from −8 down;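 further: growth of clinical yeast isolate S. cerevisiae YJM 789 seeded 1000 cells per well; test concentration not given here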
[13] = S. pombe growth modifiers, basal conditions – strain 972, OD600, 24 h, no modulator, primary screen (AID 1090);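 further: basal condition with compound alone and no growth modifier present; test concentration not given here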; conditions: S. pombe 972 growth, higher = more signal, called active from +8 up or from −8 down
[14] = budding yeast growth modifiers under rapamycin – strain BY4716, OD600, 96 h, primary screen (AID 1091); further: test concentration not given here; conditions: S. cerevisiae BY4716 + rapamycin, higher = more signal, called active from +8 up or from −8 down
[15] = molecular target: Torsin-1A-interacting protein 2 (Homo sapiens) (UniProt Q8NFQ8); test: small molecules binding lysate-expressed LULL1 – cell lysate, human LULL1 lysate, 635/667 nm fluorescence, primary screen (AID 1092); conditions: small-molecule microarray, hLULL1 lysate binding, 635 nm fluorescence; higher = more signal;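 further: probe is lysate of COS7 cells overexpressing human LULL1; score merges per-feature 667 nm fluorescence with signal-to-noise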
Sequence of Torsin-1A-interacting protein 2 (Homo sapiens) (Q8NFQ8 whole entry, looked up): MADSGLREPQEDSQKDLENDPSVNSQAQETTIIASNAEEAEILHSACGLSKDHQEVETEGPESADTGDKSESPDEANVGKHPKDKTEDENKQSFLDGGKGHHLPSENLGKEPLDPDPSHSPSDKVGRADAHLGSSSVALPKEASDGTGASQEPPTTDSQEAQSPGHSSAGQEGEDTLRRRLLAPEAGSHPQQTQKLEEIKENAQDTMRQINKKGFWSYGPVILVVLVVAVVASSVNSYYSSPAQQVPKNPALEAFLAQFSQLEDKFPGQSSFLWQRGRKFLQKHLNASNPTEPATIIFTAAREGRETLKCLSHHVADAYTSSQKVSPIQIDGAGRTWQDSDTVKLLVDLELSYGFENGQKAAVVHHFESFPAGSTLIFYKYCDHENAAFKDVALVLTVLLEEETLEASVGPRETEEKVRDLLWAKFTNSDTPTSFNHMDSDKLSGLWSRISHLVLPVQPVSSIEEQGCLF

[16] = optical density change of DRC41 E. coli – strain DRC41, OD650, 24 h, E. coli filamentation project, primary screen (AID 1093);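 further: MC1000 strain lacking acrAB efflux and sulA so SOS filamentation is blocked; test concentration not given here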; conditions: E. coli DRC41 growth, higher = more signal, called active from +8 up or from −8 down
[17] = probe aLefty2 binding to arrayed compounds – biochemical, biotinylated probe, 635/667 nm fluorescence, primary screen (AID 1094); conditions: small-molecule microarray, higher = more signal;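 further: score merges spot fluorescence near 667 nm with spot signal-to-noise ratio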
[18] = test system: Noggin (protein binding on small-molecule microarray); test: small molecules binding Noggin protein – biochemical, 635/667 nm fluorescence, primary screen (AID 1095); conditions: 635 nm fluorescence, higher = more signal;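 further: score merges 667 nm feature fluorescence with signal to noise over triplicate slides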
[19] = molecular target: Neurogenic locus notch homolog protein 3 (Homo sapiens) (UniProt Q9UM47); test: small molecules binding NOTCH3 protein – biochemical, 635/667 nm fluorescence, primary screen (AID 1096); conditions: small-molecule microarray, 635 nm fluorescence, higher = more signal
Sequence of Neurogenic locus notch homolog protein 3 (Homo sapiens) (Q9UM47 whole entry, looked up): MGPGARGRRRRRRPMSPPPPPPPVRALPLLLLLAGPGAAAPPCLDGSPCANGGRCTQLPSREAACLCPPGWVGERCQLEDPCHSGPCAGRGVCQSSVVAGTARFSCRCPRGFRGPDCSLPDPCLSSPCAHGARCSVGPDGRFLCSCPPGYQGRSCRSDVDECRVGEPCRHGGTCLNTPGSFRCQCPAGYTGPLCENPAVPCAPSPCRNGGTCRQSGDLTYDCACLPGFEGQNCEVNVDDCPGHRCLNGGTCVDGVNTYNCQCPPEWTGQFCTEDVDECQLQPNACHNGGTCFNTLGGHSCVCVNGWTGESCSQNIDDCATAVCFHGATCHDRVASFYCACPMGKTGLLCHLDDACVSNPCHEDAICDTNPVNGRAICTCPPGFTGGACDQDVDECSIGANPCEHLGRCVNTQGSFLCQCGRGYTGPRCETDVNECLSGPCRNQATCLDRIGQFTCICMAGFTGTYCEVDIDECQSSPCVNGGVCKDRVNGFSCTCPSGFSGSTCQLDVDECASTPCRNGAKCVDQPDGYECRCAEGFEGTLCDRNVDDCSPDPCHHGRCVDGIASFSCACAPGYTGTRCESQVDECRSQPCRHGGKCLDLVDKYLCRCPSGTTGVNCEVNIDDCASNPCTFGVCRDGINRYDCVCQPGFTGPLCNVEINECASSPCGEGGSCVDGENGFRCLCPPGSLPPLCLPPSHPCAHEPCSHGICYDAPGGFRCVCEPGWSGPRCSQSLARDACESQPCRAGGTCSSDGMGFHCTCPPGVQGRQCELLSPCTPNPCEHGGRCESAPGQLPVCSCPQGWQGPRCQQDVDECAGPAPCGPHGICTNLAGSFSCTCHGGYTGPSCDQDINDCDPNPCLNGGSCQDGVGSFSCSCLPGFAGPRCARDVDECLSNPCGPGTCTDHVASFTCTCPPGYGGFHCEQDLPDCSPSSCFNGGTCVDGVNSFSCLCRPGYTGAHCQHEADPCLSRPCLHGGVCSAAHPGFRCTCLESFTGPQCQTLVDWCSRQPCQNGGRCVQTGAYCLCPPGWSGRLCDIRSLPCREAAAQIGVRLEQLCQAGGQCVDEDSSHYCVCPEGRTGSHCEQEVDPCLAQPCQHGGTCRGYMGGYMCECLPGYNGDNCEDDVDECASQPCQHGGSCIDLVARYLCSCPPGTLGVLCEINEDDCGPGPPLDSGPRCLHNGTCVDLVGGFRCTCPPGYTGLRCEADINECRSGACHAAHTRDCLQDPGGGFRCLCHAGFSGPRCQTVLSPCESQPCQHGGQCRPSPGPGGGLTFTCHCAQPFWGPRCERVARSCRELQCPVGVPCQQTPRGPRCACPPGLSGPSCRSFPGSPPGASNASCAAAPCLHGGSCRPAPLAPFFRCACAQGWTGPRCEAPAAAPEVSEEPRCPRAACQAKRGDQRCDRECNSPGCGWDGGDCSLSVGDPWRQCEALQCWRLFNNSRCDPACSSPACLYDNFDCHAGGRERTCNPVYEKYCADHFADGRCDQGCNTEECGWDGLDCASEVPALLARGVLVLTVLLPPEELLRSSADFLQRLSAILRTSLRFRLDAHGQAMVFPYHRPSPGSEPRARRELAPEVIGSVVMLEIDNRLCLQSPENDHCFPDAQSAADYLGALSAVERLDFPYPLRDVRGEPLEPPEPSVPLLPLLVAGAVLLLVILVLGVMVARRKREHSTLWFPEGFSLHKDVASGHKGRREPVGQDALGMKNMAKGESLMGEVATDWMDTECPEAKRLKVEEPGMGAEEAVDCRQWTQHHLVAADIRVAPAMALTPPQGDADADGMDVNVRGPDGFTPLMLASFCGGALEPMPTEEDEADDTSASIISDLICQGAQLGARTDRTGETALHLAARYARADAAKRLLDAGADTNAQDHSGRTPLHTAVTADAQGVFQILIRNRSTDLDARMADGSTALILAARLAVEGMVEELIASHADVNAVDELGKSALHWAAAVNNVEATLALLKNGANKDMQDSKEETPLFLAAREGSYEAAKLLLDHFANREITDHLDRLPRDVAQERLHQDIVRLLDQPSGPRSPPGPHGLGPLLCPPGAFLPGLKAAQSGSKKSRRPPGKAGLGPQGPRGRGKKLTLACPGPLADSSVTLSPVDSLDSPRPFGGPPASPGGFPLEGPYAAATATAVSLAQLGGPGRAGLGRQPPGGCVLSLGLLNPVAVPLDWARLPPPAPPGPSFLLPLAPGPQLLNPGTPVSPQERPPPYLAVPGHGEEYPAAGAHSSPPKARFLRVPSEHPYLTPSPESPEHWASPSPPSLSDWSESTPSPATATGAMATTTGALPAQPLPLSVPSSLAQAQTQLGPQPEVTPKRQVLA

[20] = probe aEGFR binding to arrayed compounds – biochemical, biotinylated probe, 635/667 nm fluorescence, primary screen (AID 1097); conditions: small-molecule microarray, higher = more signal;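 further: probe is a biotinylated anti-EGFR antibody binding compounds printed on slides; score combines fluorescence near 667 nm and signal to noise of each spot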

Compound | composite z-score [1] | composite z-score [2] | composite z-score [3] | composite z-score [4] | composite z-score [5] | composite z-score [6] | composite z-score [7] | z-score [8] | composite z-score [9] | composite z-score [10] | composite z-score [11] | z-score [12] | z-score [13] | z-score [14] | composite z-score [15] | z-score [16] | composite z-score [17] | composite z-score [18] | composite z-score [19] | composite z-score [20]
O=C1c2ccccc2[C@@]2(Cc3ccccc3N(CC(F)(F)F)C2=O)[C@H](c2ccc(CO)cc2)N1Cc1ccccc1C(F)(F)F | 0.886 | -0.752 | -0.131 | -0.597 | -1.34 | -0.61 | -1.2 | -0.435 (inactive) | -0.596 | -0.191 | 0.52 | -0.84 (inactive) | -1.25 (inactive) | -1.12 (inactive) | 0.394 | 0.886 (inactive) | -0.0412 | -1.51 | -1.18 | -0.26
O=C(NCC(F)(F)F)[C@@H]1c2ccccc2C(=O)N(C2Cc3ccccc3C2)[C@H]1c1ccc(CO)cc1 | 0.833 | -0.67 | -0.0487 | -0.514 | -0.98 | -0.0643 | 0.0014 | -0.827 (inactive) | -0.187 | -0.353 | -0.236 | -0.62 (inactive) | -1.06 (inactive) | -0.501 (inactive) | 0.492 | 2.12 (inactive) | 0.107 | -1.29 | -0.844 | -0.129
C[N+](C)(C)CCCCNC(=O)[C@@H]1C[C@@H]2C(=O)NCC(=O)N2[C@@H]1c1cccc(OCCO)c1 | -0.501 | 2.04 | -0.085 | 1.05 | -0.544 | 1.22 | 1.34 | -0.53 (inactive) | 0.432 | 0.167 | 1.39 | 2.16 (inactive) | -0.823 (inactive) | -1.89 (inactive) | 2.47 | 1.73 (inactive) | -0.0607 | 1.88 | 1.14 | 0.0526
C=C(C1=CCN(S(=O)(=O)c2ccc(C)cc2)C1)[C@@H](OC(C)=O)[C@@H]1CCCN1S(=O)(=O)c1ccccc1[N+](=O)[O-] | -0.0883 | -0.189 | -0.05 | 0.487 | -0.574 | -0.158 | 0.406 | -3.21 (inactive) | -0.344 | -0.0994 | -0.267 | 0.943 (inactive) | 0.0893 (inactive) | 1.82 (inactive) | 1.2 | 2.89 (inactive) | -0.297 | -0.305 | 0.127 | -0.202
COC(=O)c1c(CC[C@@H](CO)NC(=O)Nc2ccc(OC)cc2)oc(C(=O)Cc2ccccc2)c1C(=O)OC | -0.211 | 0.469 | -0.0924 | 0.411 | 0.704 | 0.191 | 1.03 | -0.814 (inactive) | -0.0409 | -0.0672 | 0.477 | 1.54 (inactive) | -1.21 (inactive) | 2.23 (inactive) | 0.478 | 1.85 (inactive) | -0.0233 | 0.414 | 0.101 | -0.0252
C=CCN1C(=O)[C@@]2(O[C@@H](CCO)[C@H]([Si](C)(C)c3ccc(OC)cc3)[C@H]2C)c2cc(N(C=O)c3ccccc3)ccc21 | 0.156 | 0.24 | -0.125 | 0.461 | 0.555 | 0.657 | 0.904 | -1.06 (inactive) | 0.143 | 0.154 | 1.11 | 0.551 (inactive) | -0.67 (inactive) | 21 (active) | 0.586 | 1.85 (inactive) | 0.0183 | 0.366 | 0.259 | -0.0304
CC(C)(C)OC(=O)CC[C@@]12N=C(c3ccc(OCCCO)cc3)O[C@@H]1c1ccccc1N(Cc1ccccc1)C2=O | 0.96 | 0.842 | -0.0481 | -0.422 | 0.246 | 0.778 | 1.21 | -3.31 (inactive) | 0.439 | -0.0645 | 1.32 | 0.0492 (inactive) | -1.2 (inactive) | 3.98 (inactive) | 3.26 | 1.55 (inactive) | 0.0622 | 0.753 | 1.05 | -0.0497
Cc1ccc(S[C@]2(C(=O)NCC(C)C)CC(=O)N(C(C)C)[C@@H]2c2ccc(CO)cc2)cc1 | -1.02 | -0.691 | -0.083 | -0.293 | -0.625 | -0.517 | -0.0249 | -0.781 (inactive) | 0.272 | 0.271 | 0.493 | 0.588 (inactive) | -2.12 (inactive) | -0.942 (inactive) | -0.219 | 0.538 (inactive) | -0.0193 | -0.197 | -0.534 | -0.175
COc1ccc(/C=C/C(=O)c2cccc(OCC(=O)OC(C)(C)C)c2)cc1 | 0.158 | 0.0968 | -0.17 | -0.672 | -0.466 | 0.421 | 0.284 | 4.17 (inactive) | -0.126 | -0.226 | 0.898 | 0.0268 (inactive) | -2.14 (inactive) | 10.9 (active) | 1.21 | 0.328 (inactive) | -0.102 | -0.584 | -0.974 | -0.304
C=CCNC(=O)[C@H]1[C@@H]2C(=O)O[C@@H](c3ccccc3)[C@@H](c3ccccc3)N2[C@@H](c2ccc(OCCO)cc2)[C@]12C(=O)Nc1ccc(C#CCCO)cc12 | 0.268 | 1.14 | -0.0901 | -0.168 | -0.23 | 1.08 | 1.15 | -4.1 (inactive) | 0.219 | -0.0994 | 1.57 | 0.443 (inactive) | -1.91 (inactive) | 2.38 (inactive) | 2.42 | 2.71 (inactive) | -0.148 | 0.292 | 0.73 | -0.087
